# Measurements as given in PubChem BioAssay (NCI).
# Compounds without any hit were thinned out: in the full panel of roughly 79,000, 15% have a hit. Values without a mark were called inactive. Calls of active or inactive are those of the source. Cut-off read from the data, not from the text of the source: active = growth inhibition above about 70%; inactive = the rest.
# Assay: NCI Yeast Anticancer Drug Screen. Data for the rad50 strain (AID 155);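 note: 0% = growth of vehicle-only cultures of the same strain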
# Settings: S. cerevisiae rad50 strain growth inhibition, active compounds read high; at 50.0 µM unless noted
# In short: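 Relative growth inhibition (compound vs vehicle) was measured in yeast with a defined repair-gene alteration.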
row,Structure (SMILES),growth inhibition
1,CC(N)C(=O)NO (configuration not stated),-20.4%
2,O=P(O)(O)OCC1OC(n2cnc3c(=S)nc[nH]c32)C(O)C1O (configuration not stated),-17.4%
3,C=C=C(C)[Si](C)(C)C,-14.8%
4,Nc1ccc(C(=O)N/N=C/c2ccccc2O)cc1,16.9%
5,O=C1NC(=S)S/C1=C/C=C/c1ccccc1,-21.4%
6,C=C(c1c(C)cccc1OC(C)=O)c1c(C)cccc1OC(C)=O,-8.8%
7,COc1ccc(/C=C2\N=C3N(Cc4ccccc4)C=C(N)N3C2=O)cc1,2.65%
8,COc1ccc2oc3cc(Cl)ccc3c(=O)c2c1,4.8%
9,O=C(CCC1OCCO1)Nc1cc([N+](=O)[O-])ccc1OCc1ccccc1,-1.9%
10,CC(=O)O[C@@H]1C(=O)C=C(C)[C@@H]2[C@@H](OC(=O)C=C(C)C)[C@H]3OC(=O)C[C@H]4[C@@H](C)[C@@H](O)[C@]5(O)OC[C@]34[C@H]5[C@@]12C,87.4% (active)
11,COc1ccccc1N=Nc1c(O)n(-c2ccccc2OC)c(=S)n(-c2ccccc2)c1=O,40.8%
12,CCOC(=N)n1c(=O)n(C2=NCCN2)c2ccccc21,0.45%
13,C=CCCCC1CCCNC1=S (configuration not stated),8.3%
14,N#C/C(=C\c1ccccc1)c1ccc(F)cc1,39.4%
15,CC(c1cccc(O)c1)N(C)C (configuration not stated),5.9%
16,[N-]=[N+]=Nc1cccc(-c2n[nH]c(Cl)cc2=O)c1,-19.9%
17,C=CCOC(=O)c1ccc(C(C)C)cc1,25.1%
